From PubChem BioAssay (NCATS)
Inconclusive results are not listed. Active and inactive are the calls of the source. Unless noted, calls follow the shape of the dose curve; as a rule, active = well fitted curve in the direction sought with a large enough effect; inconclusive = small, poorly fitted or top-dose-only effect, or another doubt; inactive = no such curve, though single readings can be large; an effect the other way counts as inactive or inconclusive.

How the values were obtained:
[1] = qHTS Validation Assay to Find Inhibitors of Chronic Active B-Cell Receptor Signaling (AID 485345; active = well fitted curve in the direction sought with a large enough effect in the main read-out, with a control signal flat, not every such curve was filed as active;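 also: 0% = untreated basal cells and 100% = 10 µM MG-132 proteasome inhibitor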)
How it was run: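 TMD8 ABC-DLBCL cells stably carrying doxycycline-inducible IkappaBalpha–green luciferase fusion plus unfused red luciferase; compounds 46 uM to 3 nM, 4 h at 37C with doxycycline. Corrected green/red luminescence ratio normalized to 10 uM MG-132 and basal cell wells; curves fitted.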

[2] = biological target: Beta-2 adrenergic receptor (Homo sapiens) (UniProt P07550); assay: qHTS validation assay of beta-arrestin-biased ligands of beta2-adrenergic receptor (AID 485366); also: 0% is about no effect
Beta-2 adrenergic receptor (Homo sapiens), sequence (P07550 whole entry, looked up): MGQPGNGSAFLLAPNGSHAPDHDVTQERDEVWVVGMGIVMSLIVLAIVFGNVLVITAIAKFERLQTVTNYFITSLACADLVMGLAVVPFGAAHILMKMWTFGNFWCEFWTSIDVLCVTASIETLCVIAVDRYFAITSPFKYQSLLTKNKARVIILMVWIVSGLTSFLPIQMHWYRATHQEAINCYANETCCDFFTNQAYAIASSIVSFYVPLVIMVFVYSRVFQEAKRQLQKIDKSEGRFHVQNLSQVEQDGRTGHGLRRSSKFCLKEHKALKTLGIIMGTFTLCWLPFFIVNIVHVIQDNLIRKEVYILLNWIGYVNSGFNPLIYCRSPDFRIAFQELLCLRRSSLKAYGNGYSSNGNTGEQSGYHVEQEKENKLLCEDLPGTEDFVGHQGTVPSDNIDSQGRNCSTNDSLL
How it was run: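 Values derive from curve-fitted %Activity of a luminescent beta-arrestin recruitment reporter; compounds tested up to 46 microM on Tango cells for 18 hr at 37 degrees C, 5% CO2.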

[3] = Quantitative high throughput screen for delayed death inhibitors of the malarial parasite plastid, 96 hour incubation (AID 488745); also: series mostly up to about 29 µM; % is scaled to controls: 0 for no effect and ±100 for the full control effect; nearly all actives have a fitted effect of over 70% in size
How it was run: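 Luciferase-expressing P. falciparum in erythrocytes (2% hematocrit, 0.1% parasitemia) incubated with compound for 96 h at 37 C, 5% CO2, in RPMI 1640 with 0.5% Albumax. Growth inhibition read as decreased luminescence.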

[4] = Quantitative high throughput screen for delayed death inhibitors of the malarial parasite plastid, 48 hour incubation (AID 488752); also: % is scaled to controls: 0 for no effect and ±100 for the full control effect; nearly all actives have a fitted effect of over 65% in size
How it was run: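 Erythrocytes infected with firefly luciferase-expressing P. falciparum (2% hematocrit, 0.1% parasitemia) cultured with compound for 48 h at 37 C, 5% CO2, in RPMI 1640/0.5% Albumax. Growth inhibition read as loss of luminescence.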

[5] = biological target: Thioredoxin reductase 1, cytoplasmic (Rattus norvegicus) (UniProt O89049); assay: qHTS Assay for Substrates of Mammalian Selenoprotein Thioredoxin Reductase 1 (TrxR1) (AID 488772);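 also: NADPH fluorescence in the first read after selenite addition and not the 8 min delta; series mostly up to about 57 µM; 0% is about no effect; a drop in NADPH fluorescence below the no-compound background marks a TrxR1 substrate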
Thioredoxin reductase 1, cytoplasmic (Rattus norvegicus), sequence (O89049 whole entry, looked up): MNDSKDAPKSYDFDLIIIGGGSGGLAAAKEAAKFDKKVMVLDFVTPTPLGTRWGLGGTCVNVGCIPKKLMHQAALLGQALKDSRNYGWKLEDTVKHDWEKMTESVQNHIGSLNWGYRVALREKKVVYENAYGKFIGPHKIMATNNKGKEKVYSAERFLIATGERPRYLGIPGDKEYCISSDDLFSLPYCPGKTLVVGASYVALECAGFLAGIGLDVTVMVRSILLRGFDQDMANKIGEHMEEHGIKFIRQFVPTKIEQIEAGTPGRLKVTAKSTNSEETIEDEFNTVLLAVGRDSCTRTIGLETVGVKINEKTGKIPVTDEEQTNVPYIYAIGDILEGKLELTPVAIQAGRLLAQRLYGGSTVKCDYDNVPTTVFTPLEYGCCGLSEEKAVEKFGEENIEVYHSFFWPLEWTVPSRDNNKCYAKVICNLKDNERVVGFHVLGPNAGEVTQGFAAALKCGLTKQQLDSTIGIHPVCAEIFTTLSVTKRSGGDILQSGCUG
How it was run: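 Quantitative HTS in Tris-HCl buffer at pH 7.5 with EDTA and Tween-20, using rat TrxR1, 400 uM NADPH and 400 uM selenite (final). A fall in initial NADPH fluorescence relative to background marked substrate behaviour.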

[6] = biological target: Thioredoxin reductase 1, cytoplasmic (Rattus norvegicus) (UniProt O89049); assay: qHTS Assay for Inhibitors of Mammalian Selenoprotein Thioredoxin Reductase 1 (TrxR1) (AID 488773); conditions: Potency: inhibition;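 also: drop in NADPH fluorescence over an 8 min run after selenite addition; series mostly up to about 57 µM; % is scaled to controls: 0 for no effect and ±100 for the full control effect; nearly all actives have a fitted effect of over 40% in size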
How it was run: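 Steps: enzyme (90 nM) plus NADPH (400 uM final), 5 min at ~22 deg C; compound added, 15 min; selenite (400 uM final) added; fluorescence followed for 8 min. Concentration-response curves derived from the normalized delta values.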

[7] = biological target: Flap endonuclease 1 (Homo sapiens) (UniProt P39748); assay: qHTS Validation Assay for the Inhibitors of Human Flap endonuclease 1 (FEN1) (AID 488816); also: % is scaled to controls: 0 for no effect and ±100 for the full control effect
Flap endonuclease 1 (Homo sapiens), sequence (P39748 whole entry, looked up): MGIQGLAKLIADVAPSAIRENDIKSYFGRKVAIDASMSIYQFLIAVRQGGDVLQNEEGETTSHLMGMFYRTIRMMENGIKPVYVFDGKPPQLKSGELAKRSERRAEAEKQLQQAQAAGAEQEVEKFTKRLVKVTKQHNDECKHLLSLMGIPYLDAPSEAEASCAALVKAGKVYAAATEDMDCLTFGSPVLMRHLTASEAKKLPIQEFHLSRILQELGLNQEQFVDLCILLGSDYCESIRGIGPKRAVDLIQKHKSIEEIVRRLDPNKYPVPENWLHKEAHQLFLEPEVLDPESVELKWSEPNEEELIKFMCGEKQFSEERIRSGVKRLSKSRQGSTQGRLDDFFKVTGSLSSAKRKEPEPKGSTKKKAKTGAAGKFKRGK
How it was run: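 Human FEN1 (10 nM) preincubated 15 min at room temperature with compounds, then flap DNA substrate added at 50 nM final. Fluorescence read at 0 and 15 min; concentration-response fitted with four-parameter Hill equation.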

[8] = biological target: M-phase phosphoprotein 8 (Homo sapiens) (UniProt Q99549); assay: qHTS Validation Assay for Inhibitors for MPP8 Chromodomain Interactions with Methylated Histone Tails (AID 488949);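 also: AlphaScreen signal from MPP8 chromodomain bound to biotinylated H3K9me3 peptide; top concentration of the series differs between compounds; % is scaled to controls: 0 for no effect and ±100 for the full control effect; nearly all actives have a fitted effect of over 55% in size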
M-phase phosphoprotein 8 (Homo sapiens), sequence (Q99549 whole entry, looked up): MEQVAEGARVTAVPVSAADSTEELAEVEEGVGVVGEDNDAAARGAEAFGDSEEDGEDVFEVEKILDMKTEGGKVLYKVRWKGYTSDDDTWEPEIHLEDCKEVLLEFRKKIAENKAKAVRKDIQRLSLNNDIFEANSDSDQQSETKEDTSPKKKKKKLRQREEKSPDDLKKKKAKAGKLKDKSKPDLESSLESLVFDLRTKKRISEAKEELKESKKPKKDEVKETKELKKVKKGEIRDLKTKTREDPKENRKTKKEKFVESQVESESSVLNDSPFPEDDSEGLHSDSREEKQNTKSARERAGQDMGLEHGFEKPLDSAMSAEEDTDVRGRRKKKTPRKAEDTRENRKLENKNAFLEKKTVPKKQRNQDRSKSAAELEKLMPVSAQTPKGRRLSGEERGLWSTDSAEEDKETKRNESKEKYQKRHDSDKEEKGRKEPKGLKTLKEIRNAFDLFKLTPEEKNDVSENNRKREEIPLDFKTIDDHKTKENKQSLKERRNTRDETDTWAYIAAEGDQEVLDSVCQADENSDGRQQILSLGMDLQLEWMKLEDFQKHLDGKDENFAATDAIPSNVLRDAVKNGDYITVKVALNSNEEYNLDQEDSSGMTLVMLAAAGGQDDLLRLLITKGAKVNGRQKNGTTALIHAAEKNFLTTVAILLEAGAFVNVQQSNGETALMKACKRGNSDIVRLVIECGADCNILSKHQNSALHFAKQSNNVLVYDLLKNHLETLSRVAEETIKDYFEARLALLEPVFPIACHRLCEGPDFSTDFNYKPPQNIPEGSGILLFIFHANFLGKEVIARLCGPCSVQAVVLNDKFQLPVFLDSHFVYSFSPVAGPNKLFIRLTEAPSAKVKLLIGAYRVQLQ
How it was run: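 MPP8 (50 nM) was preincubated with biotinylated H3(1-18)K9me3 peptide (50 nM) in PBS pH 7.4, 0.01% Tween-20 for 30 min at room temperature, then with compounds for 30 min; binding was detected by AlphaScreen.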

[9] = biological target: Chromobox protein homolog 1 (Homo sapiens) (UniProt P83916); assay: qHTS Validation Assay for Inhibitors of HP1-beta Chromodomain Interactions with Methylated Histone Tails (AID 488953);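 also: loss of AlphaScreen luminescence from HP1-beta binding biotinylated H3K9me3 peptide; series mostly up to about 110 µM; % is scaled to controls: 0 for no effect and ±100 for the full control effect; nearly all actives have a fitted effect of over 50% in size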
Chromobox protein homolog 1 (Homo sapiens), sequence (P83916 whole entry, looked up): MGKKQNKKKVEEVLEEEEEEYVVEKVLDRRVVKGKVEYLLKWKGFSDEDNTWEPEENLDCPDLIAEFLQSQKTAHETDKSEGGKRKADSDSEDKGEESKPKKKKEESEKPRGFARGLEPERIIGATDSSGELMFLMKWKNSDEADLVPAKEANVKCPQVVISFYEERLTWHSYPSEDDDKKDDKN
How it was run: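 HP1-beta (50 nM) preformed 30 min with biotinylated H3(1-18)K9me3 peptide (50 nM) in PBS pH 7.4, 0.01% Tween-20. Compounds added for 30 min at room temperature. Complex disruption read by AlphaScreen with streptavidin donor/nickel chelate acceptor beads (10 ug/mL each).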

[10] = biological target: Transient receptor potential cation channel subfamily V member 1 (Homo sapiens) (UniProt Q8NER1); assay: HTS Assay for Compounds that Act as Enhancers of the Vanilloid Receptor 1 (AID 488979); also: 0% is about no effect
How it was run: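 TRPV1 cells loaded with Fluo-8 calcium dye; compound added and Ca2+ signal (ex 480/em 520 nm) followed 3 min, then capsaicin at EC20 added and read 2 more min to detect enhancement.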

[11] = biological target: Thyrotropin receptor (Homo sapiens) (UniProt P16473); assay: qHTS Assay for Antagonists of the Thyroid Stimulating Hormone Receptor (AID 488980); also: series mostly up to about 58 µM; 0% is about no effect
How it was run: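 HEK293 cells transfected with human TSHR, suspended in HEPES-buffered HBSS with 70 uM RO 20-1724, were treated with compounds plus TSH at EC80 (4 nM final). cAMP was measured by competitive HTRF (cryptate anti-cAMP antibody, cAMP-d2 acceptor).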

[12] = biological target: D(1A) dopamine receptor (Homo sapiens) (UniProt P21728); assay: HTS Assay for Allosteric Agonists of the Human D1 Dopamine Receptor: Primary Screen for Agonists (AID 488981); also: 0% is about no effect
D(1A) dopamine receptor (Homo sapiens), sequence (P21728 whole entry, looked up): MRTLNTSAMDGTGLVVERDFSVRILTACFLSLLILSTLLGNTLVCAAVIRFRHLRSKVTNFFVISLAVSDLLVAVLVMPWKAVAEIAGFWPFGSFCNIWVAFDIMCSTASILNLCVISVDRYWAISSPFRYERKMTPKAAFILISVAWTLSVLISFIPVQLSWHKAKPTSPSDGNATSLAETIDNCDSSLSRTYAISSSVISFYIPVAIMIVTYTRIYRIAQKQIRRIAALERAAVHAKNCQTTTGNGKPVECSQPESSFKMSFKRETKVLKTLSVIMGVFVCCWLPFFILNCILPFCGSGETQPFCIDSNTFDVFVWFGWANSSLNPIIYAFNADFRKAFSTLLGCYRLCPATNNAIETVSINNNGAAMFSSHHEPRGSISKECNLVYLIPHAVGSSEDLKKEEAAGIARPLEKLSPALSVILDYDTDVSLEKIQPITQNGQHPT
How it was run: (§1)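 Tetracycline-induced HEK293 Trex D1 cells with forced coupling to calcium, loaded with no-wash calcium dye; kinetic fluorescence read 180 s after compound addition for agonism, then a further 180 s after an EC20 dopamine challenge for potentiation.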

[13] = biological target: D(1A) dopamine receptor (Homo sapiens) (UniProt P21728); assay: HTS Assay for Allosteric Agonists of the Human D1 Dopamine Receptor: Primary Screen for Potentiators (AID 488982); also: 0% is about no effect
How it was run: as §1

[14] = biological target: D(1A) dopamine receptor (Homo sapiens) (UniProt P21728); assay: HTS Assay for Allosteric Agonists of the Human D1 Dopamine Receptor: Primary Screen for Antagonists (AID 488983);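 also: calcium flux response to an EC80 dopamine challenge measured with no-wash dye; % is scaled to controls: 0 for no effect and ±100 for the full control effect; nearly all actives have a fitted effect of over 65% in size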
How it was run: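 Tetracycline-induced HEK293 T-REx D1 line, force-coupled to calcium flux, read with no-wash calcium dye. Compound added after 10 s baseline, read 180 s for agonism, then EC80 dopamine added and read a further 180 s.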

[15] = Validation screen for small molecules that induce genotoxicity in human embryonic kidney (HEK293T) cells expressing luciferase-tagged ELG1 (AID 493106); also: 0% is about no effect
How it was run: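 HEK293T cells expressing luciferase-tagged ELG1, 2,000 cells/well, exposed to compound 16 hr at 37 °C, 5% CO2. Luciferase read after ONE-Glo, 30 min at room temperature; increased signal indicates genetic stress.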

[16] = biological target: ATPase family AAA domain-containing protein 5 (Homo sapiens) (UniProt Q96QE3); assay: Validation screen for small molecules that inhibit ELG1-dependent DNA repair in human embryonic kidney (HEK293T) cells expressing luciferase-tagged ELG1 (AID 493107);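 also: cells co-treated with the DNA-damaging agent 5-fluorouridine alongside compound; series mostly up to about 46 µM; % is scaled to controls: 0 for no effect and ±100 for the full control effect; inhibitors lower the ELG1-luciferase luminescence signal; nearly all actives have a fitted effect of over 70% in size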
ATPase family AAA domain-containing protein 5 (Homo sapiens), sequence (Q96QE3 whole entry, looked up, the tested form may be a part): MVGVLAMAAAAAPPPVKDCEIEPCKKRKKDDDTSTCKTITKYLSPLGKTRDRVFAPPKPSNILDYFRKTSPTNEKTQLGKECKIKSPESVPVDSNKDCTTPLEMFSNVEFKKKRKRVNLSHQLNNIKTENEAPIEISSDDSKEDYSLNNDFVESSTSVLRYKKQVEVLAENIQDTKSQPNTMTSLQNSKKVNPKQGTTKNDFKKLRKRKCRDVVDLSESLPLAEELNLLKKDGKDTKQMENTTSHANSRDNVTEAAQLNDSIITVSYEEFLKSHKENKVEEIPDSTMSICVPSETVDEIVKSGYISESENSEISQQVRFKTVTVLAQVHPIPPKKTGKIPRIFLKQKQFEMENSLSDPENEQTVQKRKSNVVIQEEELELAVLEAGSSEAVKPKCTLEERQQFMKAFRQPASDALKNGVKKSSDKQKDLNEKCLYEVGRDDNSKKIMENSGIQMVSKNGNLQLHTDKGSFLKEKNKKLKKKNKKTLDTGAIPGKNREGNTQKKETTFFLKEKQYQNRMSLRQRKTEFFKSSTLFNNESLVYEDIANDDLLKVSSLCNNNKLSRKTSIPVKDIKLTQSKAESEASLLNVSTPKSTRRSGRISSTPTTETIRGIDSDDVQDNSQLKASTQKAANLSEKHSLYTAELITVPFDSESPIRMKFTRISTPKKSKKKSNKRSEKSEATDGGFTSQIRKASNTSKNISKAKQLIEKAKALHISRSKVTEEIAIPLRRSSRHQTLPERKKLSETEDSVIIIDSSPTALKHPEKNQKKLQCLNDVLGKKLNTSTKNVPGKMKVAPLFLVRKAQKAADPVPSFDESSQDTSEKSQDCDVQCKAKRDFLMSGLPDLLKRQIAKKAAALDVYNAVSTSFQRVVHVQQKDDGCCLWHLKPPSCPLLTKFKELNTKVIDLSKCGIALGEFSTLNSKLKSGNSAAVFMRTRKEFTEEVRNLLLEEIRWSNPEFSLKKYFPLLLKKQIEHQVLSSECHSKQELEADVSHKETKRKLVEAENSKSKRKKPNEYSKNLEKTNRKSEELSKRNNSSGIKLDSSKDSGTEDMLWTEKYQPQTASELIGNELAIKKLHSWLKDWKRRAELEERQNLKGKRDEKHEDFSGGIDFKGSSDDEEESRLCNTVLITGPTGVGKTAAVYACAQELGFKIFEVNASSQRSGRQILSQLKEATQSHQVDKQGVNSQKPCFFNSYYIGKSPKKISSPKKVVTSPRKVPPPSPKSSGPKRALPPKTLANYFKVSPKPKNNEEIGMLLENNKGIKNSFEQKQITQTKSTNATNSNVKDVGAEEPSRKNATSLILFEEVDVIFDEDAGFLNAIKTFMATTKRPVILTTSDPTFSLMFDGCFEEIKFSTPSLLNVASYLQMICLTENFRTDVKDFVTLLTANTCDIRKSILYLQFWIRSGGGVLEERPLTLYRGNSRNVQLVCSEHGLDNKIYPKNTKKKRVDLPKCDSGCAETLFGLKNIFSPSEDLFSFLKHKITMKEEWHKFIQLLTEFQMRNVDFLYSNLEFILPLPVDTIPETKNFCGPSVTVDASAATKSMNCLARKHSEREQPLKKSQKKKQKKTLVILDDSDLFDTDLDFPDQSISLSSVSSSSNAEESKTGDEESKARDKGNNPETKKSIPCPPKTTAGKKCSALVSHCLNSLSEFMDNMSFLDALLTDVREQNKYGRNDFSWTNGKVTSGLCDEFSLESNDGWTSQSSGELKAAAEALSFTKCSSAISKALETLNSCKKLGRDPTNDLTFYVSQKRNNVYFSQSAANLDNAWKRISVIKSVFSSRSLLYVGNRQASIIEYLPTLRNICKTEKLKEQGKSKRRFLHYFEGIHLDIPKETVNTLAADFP
How it was run: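 HEK293T cells expressing luciferase-tagged ELG1, 2,000 per well, treated with 5-fluorouridine plus compound for 16 h at 37 C. ONE-Glo luminescence after 30 min at room temperature reports ELG1 reporter level.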

[17] = biological target: Thyrotropin-releasing hormone receptor (Homo sapiens) (UniProt P34981); assay: qHTS for Small Molecule Agonists and Allosteric Enhancers of Human TRH Receptor: Validation Screen for Agonists (AID 493127;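 active = calcium activation more than 3 SD above the typical response in the agonist read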; also: 0% is about no effect); conditions: TRH receptor agonist cell assay; at 2 µM; stronger effect = higher value
Thyrotropin-releasing hormone receptor (Homo sapiens), sequence (P34981 whole entry, looked up): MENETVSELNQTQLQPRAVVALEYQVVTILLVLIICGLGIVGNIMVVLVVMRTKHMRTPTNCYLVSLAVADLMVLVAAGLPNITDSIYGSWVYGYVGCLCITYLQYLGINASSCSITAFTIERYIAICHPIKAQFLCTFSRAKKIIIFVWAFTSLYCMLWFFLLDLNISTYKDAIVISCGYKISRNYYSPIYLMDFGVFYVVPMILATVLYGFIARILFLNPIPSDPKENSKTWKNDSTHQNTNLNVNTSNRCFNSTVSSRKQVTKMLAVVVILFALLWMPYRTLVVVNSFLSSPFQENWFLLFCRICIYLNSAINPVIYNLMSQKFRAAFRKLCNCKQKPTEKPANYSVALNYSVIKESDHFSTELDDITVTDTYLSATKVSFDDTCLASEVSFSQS
How it was run: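 TRHR cells loaded with fluo-8 calcium dye; FDSS kinetic fluorescence (Ex 480/Em 530) read at 1 s/cycle after 23 nL compound addition. Agonist-mode calcium response recorded before the 10 nM TRH (EC20) addition.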

[18] = Nrf2 qHTS screen for inhibitors: Validation (AID 493153; active = well fitted inhibition curve with a large enough effect in the main read-out, with a control signal flat, not every such curve was filed as active; also: series mostly up to about 46 µM; % of control where 0% means no effect); conditions: Potency: luciferase luminescence; viability change: measured here: cytotoxicity max response
How it was run: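 A549 cells carrying ARE-firefly luciferase reporter, 5000 cells/well in 5% FBS OPTI-MEM, treated with compound over a concentration series for 18-24 h at 37 C. Luciferase luminescence gave Nrf2 activity; CellTiter-Fluor fluorescence gave viability.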

O=[N+]([O-])c1ccc(O[C@@H]2O[C@H](CO)[C@@H](O)[C@H](O)[C@H]2F)c([N+](=O)[O-])c1
inactive: outcome [1] | outcome [2] | Potency [3] | Potency [4] | outcome [5] | Potency [6] | Potency [7] | Potency [8] | Potency [9] | outcome [10] | outcome [11] | outcome [12] | Potency [13] | outcome [14] | outcome [15] | Potency [16] | activation [17] 1.06% | Potency [18]
